# Furin inh: blocks human furin protease activity | P09958 | purified furin, fluorogenic substrate cleavage | inhibition, % at 20 µM or 30 µM | actives 0.061% (n = 220,000); in the data active means inhibition above about 25%
# Target sequence (P09958 108-714 limits assumed): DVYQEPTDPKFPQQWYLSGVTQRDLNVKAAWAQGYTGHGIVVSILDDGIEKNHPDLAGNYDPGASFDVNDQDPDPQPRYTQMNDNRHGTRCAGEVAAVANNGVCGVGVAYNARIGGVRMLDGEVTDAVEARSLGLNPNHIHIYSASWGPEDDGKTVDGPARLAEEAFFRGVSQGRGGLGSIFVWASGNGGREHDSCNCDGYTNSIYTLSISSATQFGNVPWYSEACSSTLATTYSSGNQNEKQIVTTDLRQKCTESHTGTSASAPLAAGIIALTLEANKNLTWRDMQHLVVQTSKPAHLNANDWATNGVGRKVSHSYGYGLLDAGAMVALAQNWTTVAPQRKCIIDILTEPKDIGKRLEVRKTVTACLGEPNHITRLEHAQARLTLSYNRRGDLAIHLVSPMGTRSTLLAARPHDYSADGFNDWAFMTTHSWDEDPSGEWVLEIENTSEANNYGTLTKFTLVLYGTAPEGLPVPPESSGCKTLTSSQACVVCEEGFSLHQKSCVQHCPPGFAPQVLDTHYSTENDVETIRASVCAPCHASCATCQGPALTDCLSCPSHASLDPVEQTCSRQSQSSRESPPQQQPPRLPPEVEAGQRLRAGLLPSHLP
# FAS-TE inh: inhibitors of human fatty acid synthase thioesterase domain | recombinant FAS-TE, OMFH fluorogenic substrate, fluorescence endpoint | actives 0.67% (n = 360,000) | inhibition, % at 15 µM | AID 602261;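 active means compounds whose normalised, plate-corrected inhibition of enzyme fluorescence in the single-dose primary screen is 50% or more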;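 further: 0% = DMSO with enzyme and 100% = substrate without enzyme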
# DTT redox prof: compounds producing H2O2 with reducing agent – biochemical, NIH compound library profiling, artefact control for MLSCN library redox annotation, primary screen. DTT-dependent redox cycling H2O2, phenol red/HRP absorbance; 100% = 100 µM peroxide control, 0% = buffer. activation, % at 10 µM. actives 0.03% (n = 200,000);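 active means activation of at least 50% relative to the plate's high and low controls in the primary single-dose screen; inactive means activation below 50%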;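 further: compound incubated with DTT at 0.8 mM final as the reducing agent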
# UBC9 SUMO inh: blocks human SUMOylation mediated by UBC9 | inhibition, % at 35 µM | P63279 | HTRF SUMOylation assay, SAE1/SAE2 + UBC9, in vitro | actives 0.36% (n = 290,000); in the data active means inhibition above about 50%, passing the limit was not always enough
# p97 ATPase inh: inhibitors of human p97 ATPase; P55072; recombinant p97 ATPase, Kinase-Glo ATP luminescence, 3 h; inhibition, % at 8 µM; actives 0.42% (n = 220,000); AID 1481; in the data active means inhibition above about 15%;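 further: 0% = DMSO vehicle and 100% = wells lacking enzyme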
# PKD1 inh: inhibitors of human PKD1 kinase; AID 797; PKD1 kinase fluorescence polarization assay; inhibition, % (test concentration not listed); actives 0.056% (n = 200,000); in the data active means inhibition above about 50%
# FAS-TE conf: FAS thioesterase (human) inhibition, confirmation. actives 45% (n = 2,300). recombinant FAS-TE, OMFH fluorogenic substrate, fluorescence. inhibition, % at 15 µM. shares compounds with FAS-TE inh. AID 624325;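 active means compounds inhibiting the enzyme by at least 50% at 15 µM in any one of the replicates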;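 further: 0% = enzyme with DMSO only and 100% = wells lacking enzyme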
# * marks the source's active call; other numbers are inactive results; x = no result shown. Hits are enriched below; roughly 1.2% of the tested compounds scored in any of these assays.
SMILES,Furin inh,FAS-TE inh,DTT redox prof,UBC9 SUMO inh,p97 ATPase inh,PKD1 inh,FAS-TE conf
CCc1cccc(C)c1NC(=O)COC(=O)c1cc([N+](=O)[O-])ccc1N1CCOCC1,x,68*,x,x,x,x,69*
CCN1C(=O)[C@H]2[C@@H](c3ccc(C)cc3)N3C(=O)N(c4cccc(Cl)c4)C(=O)[C@@]3(Cc3ccc(Cl)cc3)[C@H]2C1=O,x,86*,x,x,x,x,53*
O=[N+]([O-])c1ccc(/C=N/Nc2nc(N3CCOCC3)nc(N3CCOCC3)n2)cc1,-10,50*,-1,22,3,2,23
COC(=O)N1C(=O)[C@](c2ccc(OC)cc2)(C(C)C)N1C(=O)OC,x,72*,x,5,x,x,82*
O=C(CSC1=NS(=O)(=O)c2ccccc2N1)NCc1ccc(F)cc1,x,-4,x,x,x,x,x
O=[N+]([O-])c1ccccc1S(=O)(=O)N1CCSCC1,x,2,x,x,x,x,x
COc1ccc(CN2CCC3CC2c2cc(Cl)ccc23)cc1 (configuration not stated),x,6,x,x,x,x,x
C[C@H]1COc2cc(N3CCC[C@@H]3CO)ccc2S(=O)(=O)N1,x,-8,x,x,x,x,x
O=C1c2ccccc2S(=O)(=O)c2cc(C(=O)N3CCN(c4ccccc4)CC3)ccc21,x,20,x,x,x,x,x
Cn1cc(-c2csc(C(O)(c3ccccc3)C(F)(F)F)n2)cn1 (configuration not stated),x,-1,x,x,x,x,x
Cc1ccc2nc(/C(C#N)=C\c3ccc(N4CCOCC4)o3)[nH]c2c1,-13,-194,1,23,-1,-13,x
CCOc1ccc(NC(=O)CN2CC(c3ccccc3)CC2=O)cc1 (configuration not stated),-15,1,0,-8,1,3,x
CCC1CC(=O)CCN1S(=O)(=O)c1ccc(C)cc1 (configuration not stated),x,-2,x,x,x,x,x
CCOC(=O)c1c(NC(=O)COC(=O)Cn2cnc3c2c(=O)n(C)c(=O)n3C)sc(C)c1CC,x,8,x,x,x,x,x
CC(C)(C)SCCNC(=O)c1ccc(Cl)c([N+](=O)[O-])c1,-16,53*,0,7,3,-3,68*
Cn1cc(C(N)=O)c2ccccc21,-24,-1,-1,4,0,-3,x
CC(=O)NC(c1ccccc1)c1nc(-c2cncnc2)cs1 (configuration not stated),x,-8,x,x,x,x,x
Cc1ccc(S(=O)(=O)N2CCN(C(=O)COC(=O)c3cc([N+](=O)[O-])ccc3NCCO)CC2)c(C)c1,x,71*,x,x,x,x,74*
CC(=O)[C@@H]1[C@@H]2C(=O)N(c3ccc(F)c(Cl)c3)C(=O)[C@@H]2C2c3ccccc3C=CN21 (some centres not stated),-6,x,0,35,1,-6,x
O=C(C[C@H]1C[C@H](C(=O)N2CCOCC2)[C@@]2(CCC3CCCC3)c3[nH]c4ccc(Cl)cc4c3CCN2C1=O)NCCN1CCOCC1,x,85*,x,x,x,x,76*
O=C(NC(NC(=S)Nc1c(Cl)cccc1Cl)C(Cl)(Cl)Cl)c1cccc([N+](=O)[O-])c1 (configuration not stated),-27,55*,0,-22,5,10,7
COC(=O)c1ccccc1NC(=S)N(Cc1ccc2c(c1)OCO2)Cc1cc2cccc(C)c2[nH]c1=O,-23,83*,1,-10,4,2,8
CCn1cc(/C=C(\NC(=O)c2ccc(OC)cc2)C(=O)NCCCn2ccnc2)c2ccccc21,x,-6,x,x,x,x,x
CCN(CC(=O)Nc1cc(Cl)ccc1C)C(=O)c1oc2ccc(OC)cc2c1C,x,18,x,x,x,x,x
COc1ccc(C(C)(C)C)cc1NC(=O)c1cc(S(=O)(=O)N(C)C)ccc1N1CCCC1,-26,68*,2,-3,1,-3,24
SMILES,Furin inh,FAS-TE inh,DTT redox prof,UBC9 SUMO inh,p97 ATPase inh,PKD1 inh,FAS-TE conf
CC1(C)CC2CC(C)(CN2S(=O)(=O)c2ccc(C(=O)Nc3ccc(S(=O)(=O)N4CCOCC4)cc3)cc2)C1 (configuration not stated),-10,58*,1,-3,0,-11,25
O=C(NCc1ccc2c(c1)OCO2)c1ccc2c(c1)N(Cc1c(F)cccc1Cl)C(=O)CS2,-3,54*,0,-5,-5,5,33*
O=C(COC(=O)c1cc([N+](=O)[O-])ccc1NCCO)c1ccccc1,-6,59*,0,8,0,0,68*
O=C(CN1CC(c2ccccc2)CC1=O)N/N=C/c1cc(Br)ccc1O (configuration not stated),-13,69*,0,12,-7,-1,85*
COc1ccc(C/C(N)=N/OC(=O)c2cccc([N+](=O)[O-])c2)cc1,-4,54*,0,6,0,-6,48*
COc1ccc(OC)c(NC(=O)C2(C)CCN2Cc2ccccc2Cl)c1 (configuration not stated),x,20,x,x,x,x,x
COc1ccc(O)c(/C=N/NC(=O)c2ccc(CSc3nc(C)cc(C)n3)cc2)c1,-16,17,0,12,3,-17,x
CN(CCOc1ccccc1)CC(=O)Nc1ccc([N+](=O)[O-])cc1Cl,-28,60*,0,-11,0,-3,39*
CCCCC(=O)Nc1nc(-c2ccc(S(=O)(=O)N3CCOCC3)cc2)cs1,x,88*,x,6,x,x,91*
O=C(CN1C(=O)c2cccc([N+](=O)[O-])c2C1=O)N1CCc2ccccc2C1,x,59*,x,x,x,x,65*
O=C(COC(=O)c1cc([N+](=O)[O-])ccc1N1CCOCC1)NC1CCCCC1,x,92*,x,x,x,x,91*
CC1C(=O)CC(c2ccc([N+](=O)[O-])cc2)NC1c1ccc([N+](=O)[O-])cc1 (configuration not stated),-18,52*,-2,-6,0,1,-1
N#Cc1cc2nc(O)c(O)nc2cc1[N+](=O)[O-],x,52*,x,x,x,x,56*
CC(CCc1ccccc1)NC(=O)c1cccc([N+](=O)[O-])c1 (configuration not stated),-20,62*,0,12,1,2,70*
NC(=O)c1sc2nc3c(c(-c4ccco4)c2c1N)CCC3,10,0,0,50,14,20,x
Cc1cc(N2C(=O)C3CCC(c4ccccc4)CC3C2=O)no1 (configuration not stated),-22,-2,0,8,0,-10,x
CCS(=O)(=O)c1ccc2oc(Nc3cc(C)cc(C)c3)nc2c1,-14,16,0,10,-9,0,x
COc1ccc([N+](=O)[O-])cc1NC(=O)CSc1ccc2ccccc2c1,-19,55*,2,9,-9,1,44
COC(=O)c1ccc2c(=O)n(-c3ccccc3)c(SCN3C(=O)c4ccccc4C3=O)nc2c1,-10,62*,-1,17,7,0,3
